According to PubChem BioAssay (NCI):
About 83,000 compounds went through this panel and 20% of them were active in at least one assay; those are over-represented in the sample as a whole.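 The test compound was applied at a single concentration to cells in 96-well plates for 48 hours, and percent growth was recorded.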 Values without a mark were called inactive. Activity calls are given as the source filed them. The calls were made as follows: active = growth percent below 10; inactive = the rest.

Assays:
Assay in all cases: NCI-60 one-dose screen, 48 h (100 = growth as untreated, 0 = no growth, -100 = all killed)
Settings in all cases: 10 µM unless noted
NCI-H23 lung = tested on: NCI-H23 lung
NCI-H226 lung = tested on: NCI-H226 lung
NCI-H322M lung = tested on: NCI-H322M lung
HOP-62 NSCLC = tested on: HOP-62 NSCLC
NCI-H460 lung = tested on: NCI-H460 lung
HOP-92 NSCLC = tested on: HOP-92 NSCLC
NCI-H522 lung = tested on: NCI-H522 lung
A549/ATCC NSCLC = tested on: A549/ATCC NSCLC
786-0 renal = tested on: 786-0 renal
COLO 205 colon = tested on: COLO 205 colon
DU-145 prostate = tested on: DU-145 prostate
K-562 leukemia = tested on: K-562 leukemia
MALME-3M melanoma = tested on: MALME-3M melanoma
MDA-MB-231 breast = tested on: MDA-MB-231 breast
RXF 393 renal = tested on: RXF 393 renal
SF-268 CNS = tested on: SF-268 CNS
SF-295 CNS = tested on: SF-295 CNS
SF-539 CNS = tested on: SF-539 CNS
UACC-257 melanoma = tested on: UACC-257 melanoma
M14 melanoma = tested on: M14 melanoma

SMILES | growth (NCI-H23 lung) | growth (NCI-H226 lung) | growth (NCI-H322M lung) | growth (HOP-62 NSCLC) | growth (NCI-H460 lung) | growth (HOP-92 NSCLC) | growth (NCI-H522 lung) | growth (A549/ATCC NSCLC) | growth (786-0 renal) | growth (COLO 205 colon) | growth (DU-145 prostate) | growth (K-562 leukemia) | growth (MALME-3M melanoma) | growth (MDA-MB-231 breast) | growth (RXF 393 renal) | growth (SF-268 CNS) | growth (SF-295 CNS) | growth (SF-539 CNS) | growth (UACC-257 melanoma) | growth (M14 melanoma)
COc1ccccc1NC(=O)C1CC(c2ccc(F)cc2)=NO1 (stereo not given) | 100% | 99.2% | 102% | 97.5% | 98.5% | 89.7% | 92.6% | 95.2% | 101% | 111% | 106% | 95% | 100% | 98.5% | 97% | 97.4% | 96.2% | 95.5% | 107% | 104%
Nc1nc(Nc2ccccc2SSc2ccccc2Nc2nc(N)nc(-c3ccc(C(F)(F)F)cc3)n2)nc(-c2ccc(C(F)(F)F)cc2)n1 | 31.5% | 55.3% | 88.6% | 47.8% | 40% | 90.7% | 80% | 5.2% (active) | 81.4% | 86.1% | 73.4% | 55% | 93% | 67.4% | 78.6% | 50.4% | 65.5% | 88.2% | 106% | 72.5%
COc1cc2nc(-c3ccc(Cl)cc3)cc(OCCCN3CCOCC3)c2cc1OC | 73.3% | -7.3% (active) | 57.4% | 60.1% | 21.6% | 19.3% | 21.6% | 29.9% | 67.5% | 25.7% | 43.8% | 10.3% | 64.9% | 27.2% | 28.7% | 63.2% | -39% (active) | 64.1% | 1.42% (active) | -37.9% (active)
CCCOc1ccc(/C=N/Nc2cc(C)nc3ccc(Cl)cc23)cc1 | 75.9% | 88.3% | 62.1% | 75.2% | -37.5% (active) | 69.2% | 86.9% | 36.9% | -86.4% (active) | -80.7% (active) | 24.2% | -37% (active) | -59% (active) | 60.1% | -18.9% (active) | 83.8% | -74.3% (active) | -62.6% (active) | 89.8% | -29.8% (active)
c1ccc(-c2cn3c(ccc4ccccc43)n2)cc1 | 70.5% | 79% | 77.5% | 68.4% | 20.6% | 65.6% | 44.5% | 47.1% | 81.7% | 41.9% | 87.8% | 20.8% | 80.7% | 55.8% | 86% | 74.7% | 60.2% | 62.6% | 78.9% | 32.2%
C=C1C(=O)O[C@H]2[C@H]1CC/C(C(=O)NCCCCCNC(=O)/C1=C/CC[C@@]3(C)O[C@H]3[C@H]3OC(=O)C(=C)[C@@H]3CC1)=C\CC[C@@]1(C)O[C@@H]21 | 97.6% | 103% | 93.9% | 98.8% | 109% | 105% | 89.3% | 95.3% | 101% | 102% | 104% | 114% | 96.2% | 106% | 110% | 96.1% | 105% | 105% | 97.7% | 92.3%
Cc1cc2c(C(=O)NCC#N)cccc2n1-c1nc2c(c(NCc3ccccc3)n1)CCCC2 | -41.8% (active) | -69.3% (active) | -19.5% (active) | -16.9% (active) | -35.7% (active) | -63.4% (active) | -24.9% (active) | -38.9% (active) | -56.8% (active) | -51% (active) | 2.51% (active) | 1.31% (active) | -72.1% (active) | -78.9% (active) | -68.9% (active) | -35.1% (active) | -76.2% (active) | -24.5% (active) | -36.4% (active) | -45% (active)
